Reference: PubChem BioAssay AID1159580 (chemical genetic matrix, 2015)
Several values for one entry are separate records, joined by “and”; a condition that tells them apart may be missing. Equal values may be shown once. The whole screen tested about 5,500 compounds, of which about 2,000 (36%) were called active. About 18% were inconclusive and are not listed. Rule as the data show it: active = normalized growth mostly below about 0.91 (no sharp cut-off); inconclusive = no clear call, values can overlap the other calls; inactive = mostly above about 0.92. Some of the results follow.

Assay: chemical genetic growth profiling, strain panel (AID 1159580);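 also: tested at 20 µM; growth read once vehicle control cultures reached saturation at 30 °C; 1 = growth at the plate median or of vehicle wells; lower values mean less growth of the strain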
Settings: S. cerevisiae deletion strains, growth OD

Measured: normalized growth

COc1cc2cc[n+]3cc4c(OC)c(OC)ccc4cc3c2cc1OC
inactive: locus YAL013W, strain DEP1, hits give low values 0.996 | locus YAL021C, strain ccr4, hits give low values 0.99 | locus YAL026C, strain drs2, hits give low values 0.97 | locus YAL030W, strain snc1, hits give low values 0.965 | locus YBL061C, strain skt5, hits give low values 0.971 | locus YBR009C, strain hhf1, hits give low values 0.984 | locus YBR021W, strain FUR4, hits give low values 1.03 | locus YBR023C, strain chs3, hits give low values 0.977 | locus YBR171W, strain sec66, hits give low values 0.975 | locus YBR229C, strain ROT2, hits give low values 0.99 | locus YBR231C, strain swc5, hits give low values 0.983 | locus YBR279W, strain paf1, hits give low values 0.982 | locus YCL011C, strain gbp2, hits give low values 0.963 | locus YCL016C, strain dcc1, hits give low values 0.976 | locus YCL029C, strain bik1, hits give low values 0.983 | locus YCL061C, strain MRC1, hits give low values 0.987 | locus YCL069W, strain vba3, hits give low values 0.981 | locus YCR088W, strain abp1, hits give low values 0.982 | locus YDL005C, strain med2, hits give low values 0.957 | locus YDL035C, strain GPR1, hits give low values 0.975 | locus YDL040C, strain nat1, hits give low values 0.985 | locus YDL074C, strain BRE1, hits give low values 0.977 | locus YDL101C, strain DUN1, hits give low values 0.98 | locus YDL134C, strain PPH21, hits give low values 0.985 | locus YDL192W, strain arf1, hits give low values 0.986 | locus YDR001C, strain nth1, hits give low values 0.964 | locus YDR069C, strain doa4, hits give low values 0.981 | locus YDR101C, strain arx1, hits give low values 0.978 | locus YDR137W, strain rgp1, hits give low values 0.977 | locus YDR150W, strain NUM1, hits give low values 0.954 | locus YDR159W, strain sac3, hits give low values 0.982 | locus YDR162C, strain NBP2, hits give low values 0.99 | locus YDR195W, strain ref2 0.949 | locus YDR297W, strain sur2, hits give low values 0.979 | locus YDR318W, strain mcm21, hits give low values 0.969 | locus YDR334W, strain swr1, hits give low values 0.944 | locus YDR335W, strain msn5, hits give low values 0.98 | locus YDR388W, hits give low values 0.989 | locus YDR392W, strain spt3, hits give low values 0.927 | locus YDR502C, strain sam2, hits give low values 0.98 | locus YEL003W, strain gim4, hits give low values 0.974 | locus YEL037C, strain rad23, hits give low values 0.967 | locus YEL061C, strain CIN8 (second series), hits give low values 0.976 | locus YEL061C, strain CIN8, hits give low values 0.996 | locus YER015W, strain faa2, hits give low values 0.971 | locus YER016W, strain bim1, hits give low values 0.974 | locus YER110C, hits give low values 0.962 | locus YER111C, strain swi4, hits give low values 0.972 | locus YER155C, strain BEM2 (second series), hits give low values 0.976 | locus YER155C, strain BEM2, hits give low values 1.01 | locus YER167W, strain BCK2, hits give low values 0.978 | locus YFR010W, strain ubp6, hits give low values 0.952 | locus YGL078C, strain dbp3, hits give low values 0.979 | locus YGL086W, strain mad1, hits give low values 0.975 | locus YGL167C, strain pmr1, hits give low values 0.973 | locus YGL173C, strain kem1, hits give low values 0.954 | locus YGL227W, strain vid30, hits give low values 0.973 | locus YGL240W, strain doc1, hits give low values 0.987 | locus YGL248W, strain PDE1, hits give low values 0.99 | locus YGL253W, strain hxk2, hits give low values 0.974 | locus YGR078C, strain PAC10, hits give low values 0.986 | locus YGR135W, strain pre9, hits give low values 1 | locus YGR229C, strain SMI1, hits give low values 1.01 | locus YGR252W, strain gcn5, hits give low values 0.93 | locus YHR013C, strain ard1, hits give low values 0.945 | locus YHR027C, strain rpn1, hits give low values 0.967 | locus YHR030C, strain SLT2, hits give low values 0.982 and 1.02 | locus YHR079C, strain IRE1 (second series), hits give low values 0.977 | locus YHR079C, strain IRE1, hits give low values 1.04 | locus YHR094C, strain hxt1, hits give low values 0.969 | locus YHR129C, strain ARP1, hits give low values 0.945 | locus YHR142W, strain chs7, hits give low values 0.932 | locus YHR200W, strain rpn10, hits give low values 0.965 | locus YIL066C, strain RNR3, hits give low values 0.974 | locus YIL073C, strain SPO22, hits give low values 0.875 | locus YIL125W, strain kgd1, hits give low values 0.965 | locus YIR030C, strain dcg1, hits give low values 0.98 | locus YJL092W, strain hpr5, hits give low values 0.978 | locus YJL095W, strain BCK1 (second series), hits give low values 0.993 | locus YJL095W, strain BCK1, hits give low values 0.994 and 0.984 | locus YJL115W, strain asf1, hits give low values 0.936 | locus YJL129C, strain trk1, hits give low values 0.94 | locus YJL134W, strain LCB3, hits give low values 0.973 | locus YJL154C, strain vps35, hits give low values 0.967 | locus YJL164C, strain tpk1, hits give low values 1 | locus YJL166W, strain qcr8, hits give low values 0.984 | locus YJL168C, strain set2, hits give low values 0.98 | locus YJL187C, strain SWE1 (second series), hits give low values 0.976 | locus YJL187C, strain SWE1, hits give low values 0.988 | locus YJR043C, strain POL32, hits give low values 0.96 | locus YJR066W, strain TOR1, hits give low values 0.976
